Measurements: PubChem BioAssay (NCATS)
Inconclusive results are not listed. The source made the active and inactive calls. Calls follow the shape of the dose curve; as a rule, active = well fitted inhibition curve with a large enough effect; inconclusive = small, poorly fitted or top-dose-only effect; inactive = flat fitted curve, though single readings scatter.

Experiments:
Assay in all cases: qHTS profiling for inhibitors of Plasmodium falciparum proliferation (AID 504749); also: nearly all actives have a fitted effect of over 60% in size
Conditions in all cases: P. falciparum in erythrocytes, SYBR Green DNA, 72 h; series mostly up to 28.7 µM
CP237 = system: CP237
Method in brief: (§1)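 Parasite proliferation within erythrocytes, 72 h exposure. Endpoint: SYBR Green I fluorescence after overnight lysis at room temperature. Controls: 0.29 uM artemisinin, DMSO.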

CP238 = system: CP238
Method in brief: as §1

CP247 = system: CP247
Method in brief: as §1

CP250 = system: CP250
Method in brief: as §1

CP252 = system: CP252
Method in brief: as §1

CP256 = system: CP256
Method in brief: as §1

CP260 = system: CP260
Method in brief: as §1

CP262 = system: CP262
Method in brief: as §1

CP265 = system: CP265
Method in brief: as §1

CP266 = system: CP266
Method in brief: as §1

CP268 = system: CP268
Method in brief: as §1

CP269 = system: CP269
Method in brief: as §1

CP286 = system: CP286
Method in brief: as §1

CP291 = system: CP291
Method in brief: as §1

CP297 = system: CP297
Method in brief: as §1

CP305 = system: CP305
Method in brief: as §1

CP315 = system: CP315
Method in brief: as §1

CP325 = system: CP325
Method in brief: as §1

CP329 = system: CP329
Method in brief: as §1

CP335 = system: CP335
Method in brief: as §1

Measured: Potency

CCCCOc1ccc(OCCCN2CCOCC2)cc1
not listed: CP335
inactive: all other assays above

O=C(CCN1CCC(c2ccccc2)C1)c1ccc2c(c1)OCCO2 (configuration not stated)
inactive: all assays above

CCCCC1=NC2(CCCC2)C(=O)N1Cc1ccc(-c2ccccc2-c2nn[nH]n2)cc1
inactive: all assays above

Nc1ccc(/C=C/c2ccc(N)cc2S(=O)(=O)O)c(S(=O)(=O)O)c1
inactive: all assays above

COc1c2occc2c(OC)c2c(=O)cc(C)oc12
inactive: all assays above

CCCCCC=CCC=CCCCCCCCC(=O)OCC
inactive: all assays above

N[C@H](Cc1c[nH]c2ccccc12)C(=O)O
not listed: CP335
inactive: all other assays above

C[C@]12CCC(=O)C=C1CC[C@H]1[C@@H]3CC[C@](O)(C(=O)CO)[C@@]3(C)C[C@H](O)[C@@]12F
inactive: all assays above

CCOC(=O)OC(C)OC1=C(C(=O)Nc2ccccn2)N(C)S(=O)(=O)c2ccccc21 (configuration not stated)
inactive: all assays above

Nc1cc(Cl)c(NC2=NCCN2)c(Cl)c1
inactive: all assays above

Nc1ccc(C(=O)O)cc1
inactive: all assays above

O=C(O)CCCCC(=O)O
not listed: CP335
inactive: all other assays above

CC(=O)Nc1c(I)cc(I)c(C(=O)O)c1I
inactive: all assays above

CN1C2CCC1CC(OC(=O)c1c[nH]c3ccccc13)C2 (configuration not stated)
inactive: all assays above
